{"source": "PubChem BioAssay AID781", "about": "(Emory University Molecular Libraries Screening Center, 2007)", "note": "Among all 220,000 compounds or so, about 1,600 (0.73%) were called active.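 How the source made its calls: active means inhibition above about 70% (limit read from the data); inactive means the rest.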 Shown is part of a subset that was picked to be rich in actives.", "data": [{"molecular_target": "14-3-3 protein zeta/delta (Bos taurus) (UniProt P63103)", "sequence (P63103 whole entry, looked up)": "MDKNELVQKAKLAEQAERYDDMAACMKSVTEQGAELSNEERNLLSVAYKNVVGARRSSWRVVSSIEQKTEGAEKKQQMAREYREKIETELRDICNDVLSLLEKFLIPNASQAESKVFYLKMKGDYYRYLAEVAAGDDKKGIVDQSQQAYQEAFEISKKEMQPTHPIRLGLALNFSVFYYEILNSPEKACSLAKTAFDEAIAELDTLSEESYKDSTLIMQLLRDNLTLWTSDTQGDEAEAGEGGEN", "assay": "disruptors of 14-3-3 zeta phospho-Bad complex – biochemical, TR-FRET, bovine 14-3-3 zeta, primary screen (AID 781);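 further: 0% = full 14-3-3 plus peptide FRET controls and 100% = background without 14-3-3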", "conditions": "TR-FRET 14-3-3zeta/Dy647-pBad peptide displacement, 1 h; at 21.7 µM; stronger effect = higher value", "values": [{"compound": "Fc1cccc(F)c1CN1CCN(Cc2c(F)cccc2F)CC1", "inhibition": "-4.69% (inactive)"}, {"compound": "CC(C)Oc1cccc(C(=O)C2CCCN(C3CCOCC3)C2)c1", "note": "(stereo not given)", "inhibition": "-13% (inactive)"}, {"compound": "Cc1ccc(-n2c(O)c(C=NCC3CCCO3)c(=O)[nH]c2=O)c(C)c1", "note": "(stereo not given)", "inhibition": "5.29% (inactive)"}, {"compound": "CN1CCN(Cc2ccc(OC(F)(F)F)cc2)CC1", "inhibition": "78.5% (active)"}, {"compound": "COc1ccc(CN2CCN(c3ccccc3F)CC2)c(OC)c1", "inhibition": "52.2% (inactive)"}, {"compound": "COc1ccccc1CN1CCN(C(=O)Cc2ccccc2)CC1", "inhibition": "75.5% (active)"}, {"compound": "CCC1(C)CC(CCNCc2ccc(N(C)C)cc2)(c2ccc(F)cc2)CCO1", "note": "(stereo not given)", "inhibition": "-2.86% (inactive)"}, {"compound": "COC(=O)N1C(c2ccccc2)C1c1ccccc1", "note": "(stereo not given)", "inhibition": "-6.04% (inactive)"}, {"compound": "O=C1NC(=O)N(CCc2ccc(F)cc2)C(=O)/C1=C/C=C/c1ccccc1", "inhibition": "4.29% (inactive)"}, {"compound": "CCCCC(=O)N/N=C/c1c(O)n(CCC2=CCCCC2)c(=O)[nH]c1=O", "inhibition": "-15.6% (inactive)"}, {"compound": "CN1CCN(Cc2ccccc2C(F)(F)F)CC1", "inhibition": "70.1% (active)"}, {"compound": "O=C(Cc1ccccc1[N+](=O)[O-])N1CCN(Cc2ccc3c(c2)OCO3)CC1", "inhibition": "-4.2% (inactive)"}, {"compound": "O=C(Cc1ccccc1)N1CCN(C2CCCCCC2)CC1", "inhibition": "27.6% (inactive)"}, {"compound": "Cc1ccc(CN2CCCC(C(=O)c3ccc4c(c3)OCO4)C2)cc1C", "note": "(stereo not given)", "inhibition": "-6.26% (inactive)"}, {"compound": "Cc1ccsc1C(=O)C1CCCN(Cc2ccc(O)cc2)C1", "note": "(stereo not given)", "inhibition": "-11.4% (inactive)"}, {"compound": "CC(C)c1ccc(OCC(=O)N2CCN(C)CC2)c(Br)c1", "inhibition": "3.12% (inactive)"}, {"compound": "Cc1cc(N2C(=O)C3CCCN3C2c2ccc(Cl)c(Cl)c2)no1", "note": "(stereo not given)", "inhibition": "5.89% (inactive)"}, {"compound": "O=C(COc1ccc2ccccc2c1)N1CCN(Cc2ccncc2)CC1", "inhibition": "87.2% (active)"}, {"compound": "O=c1[nH]c(=O)n(-c2ccccc2)c(O)c1C=NC12CN3CN(CN(C3)C1)C2", "inhibition": "-5.55% (inactive)"}, {"compound": "O=c1[nH]c(=O)n(CCc2ccc(F)cc2)c(O)c1/C=N/N1CCCCC1", "inhibition": "-6.68% (inactive)"}, {"compound": "Fc1ccc(N2CCN(Cc3ccc4c(c3)OCO4)CC2)cc1", "inhibition": "70.2% (active)"}, {"compound": "CN1CCN(C(=O)COc2ccc(C(C)(C)C)cc2Br)CC1", "inhibition": "-3.25% (inactive)"}, {"compound": "c1cc2c(cc1[C@H]1OC[C@H]3[C@@H]1CO[C@@H]3c1ccc3c(c1)OCO3)OCO2", "inhibition": "-2.89% (inactive)"}, {"compound": "Fc1ccc(C2N3CCCN23)cc1", "note": "(stereo not given)", "inhibition": "-6.34% (inactive)"}, {"compound": "CC(C)CN1CCN(Cc2ccccc2C(F)(F)F)CC1CCO", "note": "(stereo not given)", "inhibition": "-9.76% (inactive)"}]}]}
